Active and inactive are the calls of the source. A call without a number means that no potency is given here. The call rests on the fitted dose curve; in most records, active means well fitted activation curve with a large enough effect; inconclusive means small, poorly fitted or top-dose-only effect; inactive means no such curve, though single readings can be large or run the other way.
Each compound was assayed against Cytochrome P450 3A4 (Homo sapiens) (UniProt P08684) (assay: qHTS Assay for Activators of Cytochrome P450 3A4 (AID 885; further: nearly all actives have a fitted effect of over 65% in size)). Conditions: recombinant CYP3A4, Luciferin-PPXE luminescence, 60 min; series mostly up to 57.1 µM.
Cytochrome P450 3A4 (Homo sapiens), sequence (P08684 whole entry, looked up): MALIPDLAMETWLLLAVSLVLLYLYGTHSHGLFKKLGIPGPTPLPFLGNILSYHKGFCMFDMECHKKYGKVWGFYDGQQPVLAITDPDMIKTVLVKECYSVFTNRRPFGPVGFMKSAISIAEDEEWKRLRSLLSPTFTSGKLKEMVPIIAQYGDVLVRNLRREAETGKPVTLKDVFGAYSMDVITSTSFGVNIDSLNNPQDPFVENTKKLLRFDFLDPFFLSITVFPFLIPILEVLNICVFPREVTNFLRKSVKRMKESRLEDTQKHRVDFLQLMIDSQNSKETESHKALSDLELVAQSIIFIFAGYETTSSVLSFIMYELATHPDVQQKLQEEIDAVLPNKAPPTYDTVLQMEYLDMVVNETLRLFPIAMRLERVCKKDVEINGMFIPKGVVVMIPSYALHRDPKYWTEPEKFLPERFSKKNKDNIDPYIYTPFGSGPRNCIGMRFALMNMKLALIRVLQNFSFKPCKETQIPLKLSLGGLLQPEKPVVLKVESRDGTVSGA
Protocol: NIH Molecular Libraries Screening Centers Network [MLSCN]
NIH Chemical Genomics Center [NCGC]
The P450 gene superfamily is involved in the metabolism and clearance of xenobiotics. This assay used human CYP3A4 to measure the dealkylation of luciferin-6' phenylpiperazinylyl (Luciferin-PPXE; […]) to luciferin. The luciferin is then measured by luminescence after the addition of a luciferase detection reagent. Luciferin-PPXE concentration in the assay was equal to its KM for CYP3A4. Inhibitors and some substrates limit the production of luciferin, and decrease measured luminescence; activators increase the production of luciferin and luminescence.
NCGC Assay Protocol Summary:
Two uL of enzyme and substrate mix (final concentrations: 20nM CYP3A4, 25uM Luciferin-PPXE, 200mM KPO4) were dispensed into a white, solid bottom 1536-well microtiter plate. 23nL of compound was transferred by a pin tool. The plate was incubated at RT for 10 min. Two uL of an NADPH regeneration solution (Promega supplied reagent) was dispensed and the reaction was allowed to continue for 60 min at RT. Then the reaction was stopped by reconstituted luciferin detection buffer. After another 20 min of incubation the plate was read on the ViewLux (Perkin Elmer) at 60 sec exposure and 2x2 binning. This protocol was carried out with Promega-Glo reagents and further information can be found at http://www.promega.com/tbs/tb325/tb325.pdf. Data were normalized to the to AC100 inhibition (57 uM ketoconazole).
Keywords: P450, CYP2D6, Luciferase, MLSMR, MLSCN, NIH Roadmap, qHTS, NCGC
Potency means the concentration at half of the fitted maximal effect.

SMILES	Potency
COc1ccc(NC(=O)N2CCCC3(CCN(C(=O)Oc4ccccc4)CC3)C2)cc1	inactive
COc1cc(C=C(C#N)C#N)cc(O)c1O	inactive
O=C(c1ccncc1)N1CCC2(CC1)CN(Cc1ccccc1)C2	inactive
CN1CCc2cc3c(cc2[C@@H]1[C@@H]1OC(=O)c2c1ccc1c2OCO1)OCO3	inactive
CC(C)N(CC[C@@](C(N)=O)(c1ccccc1)c1ccccn1)C(C)C	inactive
c1ccc(N2CC[C@@]3(CCCNC3)C2)cc1	inactive
CC1CC(O)[C@]2(O)[C@]13CC(=O)OC[C@@]2(C)[C@@](C)(O)C(=O)C3 (stereo not given in full)	inactive
COc1cc(C2c3cc4c(cc3C(OC(C)=O)[C@H]3COC(=O)C23)OCO4)cc(OC)c1OC (stereo not given in full)	inactive
O=C1C=CC(=O)c2c(O)cccc21	inactive
CC(C)=CCCC1(C)C=Cc2c(O)c3c(c(CC=C(C)C)c2O1)OC12C(=CC4CC1C(C)(C)OC2(C/C=C(/C)C(=O)O)C4=O)C3=O (stereo not given)	inactive
CC(C)NC(=O)N1CCCC2(CCN(C(=O)Oc3ccccc3)CC2)C1	inactive
CC(C)NC(=O)N1CCC2(CC1)CCN(C(=O)Oc1ccccc1)CC2	25.1 µM (active)
CC1CC[C@@]2(OC1)OC1C(O)C3C4CC[C@H]5CC(O[C@@H]6O[C@@H](CO)[C@H](OC7OC(CO)C(O)C(OC8OCC(O)C(O)[C@H]8O)[C@@H]7O[C@@H]7OC(CO)[C@H](O)[C@@H](O[C@@H]8OC(CO)C(O)C(O)C8O)C7O)C(O)C6O)C(O)C[C@]5(C)C4CC[C@]3(C)C1C2C (stereo not given in full)	inactive
CC[C@@]1(O)CC(O)c2c(cc3c(c2O)C(=O)c2c(O)ccc(O)c2C3=O)C1C(=O)OC (stereo not given in full)	inactive
O=C(Nc1ccccc1)N1CC2(CCN(C(=O)Oc3ccccc3)CC2)C1	15.8 µM (active)
CCN1C[C@]2(C)CC[C@H](OC)[C@@]34[C@@H]2[C@H](OC(C)=O)[C@]2(OCO[C@@]25C[C@@H](OC)[C@@H]2C[C@@]3(O)[C@H]5[C@@H]2OC)[C@H]14	inactive
CC(=O)OC1CC2C(C)(C)C(=O)C=C[C@]2(C)C2CC[C@]3(C)C(=CC(=O)OC3c3ccoc3)[C@]12C (stereo not given in full)	inactive
C=CC1CN2CCC1CC2C(OC(=O)OCC)c1ccnc2ccc(OC)cc12 (stereo not given)	inactive
C[C@]12CCC(=O)C=C1CCc1ccc(O)cc12	inactive
CNC1[C@@H](O)C(OC2C(N)C[C@H](N)[C@@H](O[C@@H]3OC(C(C)O)C(O)C(O)C3N)C2O)OC[C@]1(C)O (stereo not given in full)	inactive

SMILES	Potency
CC(C)CN1CCCC2(CCN(C(=O)c3ccncc3)CC2)C1	inactive
CC1=C2C3OC(=O)C(C)C3CC[C@@]2(C)C=CC1=O (stereo not given in full)	inactive
CCCN(CCC)C(=O)Cc1c(-c2ccc(Cl)cc2)nc2c(Cl)cc(Cl)cn12	inactive
CN1CC[C@@]2(CCCN(C(=O)c3ccncc3)C2)C1	inactive
COc1ccccc1CN1CC[C@@]2(CCCN(C(=O)Oc3ccccc3)C2)C1	inactive
O=c1cccc2n1CC1CNCC2C1 (stereo not given)	inactive
CNC(=O)N(C)c1nnc(C(C)(C)C)s1	inactive
CC(=O)OC1C[C@@]2(C)C(c3ccoc3)C[C@H]3O[C@@]32[C@@]2(C)C(=O)C(O)=C3C(C)(C)C(=O)C=C[C@]3(C)C12 (stereo not given in full)	inactive
Clc1ccccc1-c1cncnc1NCCc1cnc[nH]1	inactive
O=C(OC1CCN(CCCl)CC1)C(c1ccccc1)c1ccccc1	inactive
ClC1=C(Cl)C2(Cl)C3C4C=CC(C4)C3C1(Cl)C2(Cl)Cl (stereo not given)	inactive
C[C@@]12CC[C@H]3[C@@H](CC[C@@H]4C[C@H]5S[C@H]5C[C@]43C)[C@H]1CC[C@H]2O	inactive
C=CCc1ccc(OC)cc1	inactive
O=C(Oc1ccccc1)N1CCC[C@@]2(CCN(C(c3ccccc3)c3ccccc3)C2)C1	inactive
O=C1C=C2C=CC3C[C@@]2(O1)C1CCCCN31 (stereo not given in full)	inactive
NCC#Cc1ccccc1	inactive
N#Cc1ccc(CN2CC[C@@]3(CCCNC3)C2)cc1	inactive
COc1ccc2c(c1OC)C(=O)O[C@H]2[C@H]1c2cc3c(cc2CCN1C)OCO3	inactive
O=C(Nc1cccc(F)c1)N1CCCC2(CCN(C(=O)Oc3ccccc3)CC2)C1	inactive
CN1Cc2c(ccc3c2OCO3)[C@@H]2[C@@H](O)Cc3cc4c(cc3[C@@H]21)OCO4	inactive

Reference: PubChem BioAssay (NCATS)
